ELG1 genotox: qHTS screen for small molecules that induce genotoxicity in human embryonic kidney (HEK293T) cells expressing luciferase-tagged ELG1; HEK293T ELG1-luciferase reporter, luminescence, 16 h; AID 504466, 2011; 1.3% of 330,000 active; Potency, µM (highest dose often 46 µM), for the others: at the highest dose activity change, positive = activation, most hits filed as activators; note: % of control where 0% means no effect; nearly all actives have a fitted effect of over 60% in size
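DMSO vehicle served as control against compound-treated ELG1-luciferase HEK293T cells; exposure lasted 16 hr at 37 °C and 5% CO2, followed by ONE-Glo luminescence detection after 30 min.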
Luc counter: Counterscreen for Luciferase (Kinase-Glo TM) Inhibition; Kinase-Glo luciferase, ATP luminescence, 8 min; Luciferin 4-monooxygenase (Photuris pensylvanica), Q27757; Potency, µM (doses to about 38.3 µM), for the others: at the highest dose activity change, negative = inhibition, usual class: inhibitors; 0.28% of 200,000 active; note: % is set by controls: 0 for no effect and ±100 for the full control effect; nearly all actives have a fitted effect of over 60% in size
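Compounds were added to a substrate mix at pH 7.2 (50 mM imidazole, 10 uM ATP, within the enzyme's linear range), followed by Kinase-Glo detection reagent; luminescence was measured after 8 minutes at ambient temperature.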
SMN2 splice up: qHTS Assay for Enhancers of SMN2 Splice Variant Expression. Potency, µM (top dose mostly 46.1 µM), for inactives: top-dose activity change, positive = activation, most hits filed as activators. AID 1458, 2008. 2.8% of 210,000 active. HEK293 SMN2-luciferase splicing reporter, luminescence, 30-36 h; note: % of control where 0% means no effect; nearly all actives have a fitted effect of over 55% in size
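HEK293 cells carry an SMN2 minigene-luciferase reporter in which exon 7 inclusion puts luciferase in frame. Cells were seeded at 2000 cells/well, attached for 10-12 hours, then exposed to compounds for 30-36 hours at 37C before ONE-Glo luminescence.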
NPC1 promoter act: qHTS Assay for NPC1 Promoter Activators | Huh7 NPC1 promoter luciferase reporter, 24 h | Potency, µM (highest dose often 9.22 µM), inactives show at the top dose activation, most hits filed as activators | 2.4% of 320,000 active; note: % of control where 0% means no effect; nearly all actives have a fitted effect of over 60% in size
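Luminescence read-out of NPC1 promoter-driven luciferase in stably transfected Huh7 cells; compounds delivered in DMSO and left 24 h at 37C, 5% CO2, qHTS titration format.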
FLuc modulator: qHTS profiling assay for firefly luciferase inhibitor/activator using purifed enzyme and Km concentrations of substrates (counterscreen for miR-21 project) | Luciferin 4-monooxygenase (Photinus pyralis), P08659 | purified FLuc, Km substrates, luminescence inhibition | Potency, µM (top dose mostly 57.5 µM), for inactives: at the highest dose activity change, negative = inhibition, most hits filed as inhibitors | 6.9% of 360,000 active;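 note: plate controls were vehicle for no effect and reference inhibitor for full effect; nearly all actives have a fitted effect of over 55% in size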
Target sequence (P08659 whole entry, looked up): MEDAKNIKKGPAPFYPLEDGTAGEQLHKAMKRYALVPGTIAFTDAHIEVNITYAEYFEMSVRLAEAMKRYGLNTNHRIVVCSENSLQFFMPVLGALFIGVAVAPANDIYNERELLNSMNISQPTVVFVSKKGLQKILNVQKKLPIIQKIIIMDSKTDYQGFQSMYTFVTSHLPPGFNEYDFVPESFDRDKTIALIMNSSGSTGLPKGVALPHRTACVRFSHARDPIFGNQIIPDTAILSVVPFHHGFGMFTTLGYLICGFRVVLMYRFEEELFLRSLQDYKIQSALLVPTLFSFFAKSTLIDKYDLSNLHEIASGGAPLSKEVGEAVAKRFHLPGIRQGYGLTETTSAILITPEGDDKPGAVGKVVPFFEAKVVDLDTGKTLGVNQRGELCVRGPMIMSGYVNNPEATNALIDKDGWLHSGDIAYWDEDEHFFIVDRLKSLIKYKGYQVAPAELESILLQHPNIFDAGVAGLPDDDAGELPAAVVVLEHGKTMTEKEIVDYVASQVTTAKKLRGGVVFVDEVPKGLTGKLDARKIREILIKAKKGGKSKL
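Purified P. pyralis luciferase, 10 nM final, with Km-level 10 uM D-luciferin and 10 uM ATP in 50 mM Tris acetate pH 7.5, 10 mM Mg acetate, 0.01% Tween-20, 0.05% BSA; 6-point qHTS titration about 60 µM downward; luminescence read.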
Rab9 promoter act: qHTS Assay for Rab9 Promoter Activators. 2.8% of 320,000 active. Potency, µM (titrated, usually from 9.22 µM), without a hit: at the top dose activation, negative = inhibition, hits mostly activators. Huh7 Rab9 promoter-luciferase reporter, luminescence, 24 h; note: % of control where 0% means no effect; nearly all actives have a fitted effect of over 60% in size
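Huh7 cells stably carrying Rab9 promoter–luciferase reporter, plated 1500 cells/well, compound added after 2 h and incubated 24 h at 37 °C; luciferase luminescence then read after 10 min with detection reagent.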
Numbers without * were called inactive; ? = inconclusive; / = not tested or not shown; [ ] = remark or other dose. Most compounds without a hit are left out; they make up all but 7.3% or so of the library. Calls come from the whole dose curve; as a rule, active = well fitted curve in the direction sought with a large enough effect; inconclusive = small, poorly fitted or top-dose-only effect, or another doubt; inactive = no such curve, though single readings can be large; an effect the other way counts as inactive or inconclusive. Potency is the fitted concentration of half-maximal effect.

SMILES	ELG1 genotox	Luc counter	SMN2 splice up	NPC1 promoter act	FLuc modulator	Rab9 promoter act
Cc1cccc2nc(Cn3c(=O)n(-c4ccc(Cl)cc4)c(=O)c4c5c(sc43)CCC5)cc(=O)n12	/	/	4%	/	-4%	/
COc1cc(OC)c(OC)cc1/C=C1\SC(N2CCCCC2)=NC1=O	9%	/	/	-2%	3.8µM*	-2%
COc1ccccc1N1CCN(C(=O)CNC(=O)c2ccc(Cl)cc2Cl)CC1	-14%	/	/	17%	24µM*	16%
Cc1cc(C)c2nc(/N=C(\N)NC(=O)c3ccccc3)nc(C)c2c1	1%	/	/	-5%	?	-7%
Cc1ccc(C(=O)COC(=O)c2cccc([N+](=O)[O-])c2)s1	10%	/	/	11%	4.8µM*	7%
CN(C)c1ccc(N=Nc2nc3ccccc3n2C)cc1	-14%	/	/	28%	0.019µM*	?
COc1cc(NC2c3ccccc3C(=O)N2c2ccc(C)cn2)cc(OC)c1OC (stereo unspecified)	?	-16%	11µM*	?	?	?
Cc1cc(C)cc(N=C2NC(=O)/C(=C/c3cccs3)S2)c1	3%	1%	-22%	1%	-19%	-2%
CC(C(=O)Nc1ccc(F)c(Cl)c1)N1Cc2ccccc2C1=O (stereo unspecified)	/	/	/	/	-3%	/
CCOC(=O)c1sc2nc3c(SCC(=O)O)cc(C(=O)c4cc(F)ccc4O)cn3c(=O)c2c1C	4%	3%	23%	1%	8.5µM*	-3%
CCOc1ccc(/C=C2\CCC(C3CCCC3)C2=O)cc1OC (stereo unspecified)	12%	/	/	19%	?	10%
O=C(N/N=C/c1ccc2nccnc2c1)c1ccc(Br)cc1	4%	/	/	-1%	?	-1%
COc1cccc(C(=O)Oc2ccccc2/C=C\C(=O)c2cc3ccccc3o2)c1	16%	-2%	-103%	2.8µM*	?	?
CC(C)=CCn1cnc2c1C(NOCc1ccccc1)=NCN2	/	-1%	11%	/	/	/
Cc1ccc(SCCNC(=O)CN(c2ccccc2)S(=O)(=O)N(C)C)cc1	/	/	-12%	/	-2%	/
CSc1ccc(/C=C/C(=O)c2ccc(NC(C)=O)cc2)cc1	0%	2%	5%	13%	3µM*	18%
C=CC(C1=CC(=O)C(OC)=CC1=O)c1ccccc1 (stereo unspecified)	/	-4%	1%	/	/	/
O=c1sc2ccccc2n1COc1ccccc1	7%	0%	-17%	15%	-2%	-7%
CC1CN(C(=O)c2cccc(COc3ccccc3Cl)c2)CC(C)O1 (stereo unspecified)	?	1%	11µM*	3.5µM*	15µM*	?
O=C(Nc1ccc(Cl)cc1)C(NS(=O)(=O)c1cccs1)c1ccccc1 (stereo unspecified)	/	/	17%	/	?	/
CN1/C(=C/c2cc[n+](C)c3ccccc23)C=Cc2ccccc21	-21%	?	-90%	-43%	13µM*	-39%
COCC(C)n1c(C)cc(C(=O)COC(=O)c2nn(C)c(=O)c3ccccc23)c1C (stereo unspecified)	-1%	/	/	/	/	/
COc1ccc(C(=O)Nc2cc(S(=O)(=O)c3ccc(Cl)cc3)c(O)c(C)c2C)cc1	/	/	15%	/	8.5µM*	/
C/C(=C\CNc1ncnc2c1ncn2[C@@H]1O[C@H](CO)[C@@H](O)[C@H]1O)CO	/	-1%[39.9 µM]	/	/	/	/
COc1ccc(-c2nc3ccccc3s2)cc1NC(=O)COc1ccc(C)cc1	/	/	1.3µM*	/	-2%	/
SMILES	ELG1 genotox	Luc counter	SMN2 splice up	NPC1 promoter act	FLuc modulator	Rab9 promoter act
C=CCS/C(N)=N\N=C\c1c(O)ccc2ccccc12	?	/	/	0%	4.8µM*	2.8µM*
CCOc1ccc(/C=C2\SC(=S)N(N3C(=O)C4CC4C3=O)C2=O)cc1 (stereo unspecified)	1%	1%	5%	-2%	?	0%
COc1ccc2c(c1)C(=O)[C@H](OC(=O)Nc1cc(OC)c(OC)c(OC)c1)[C@@H](c1ccc(OC)c(Br)c1)O2	/	1%	0%	/	/	/
CC(OC(=O)c1ccc2c(=O)n3c(nc2c1)CCC3)C(N)=O (stereo unspecified)	3%	3%	13%	-1%	5%	1%
COc1ccc(-n2ccc3ccccc32)cc1	0%	/	/	-7%	24µM*	-2%[1.84 µM]
Oc1ccc(-c2nnc(-c3ccc(O)cc3)nn2)cc1	18%	-4%	14µM*	3.2µM*	2.7µM*	4µM*
O=C(CSCc1ccccc1)N1CCN(c2cccc(C(F)(F)F)c2)CC1	-2%	0%	-33%	-4%	-4%	1%
Cc1ccc(C(=O)NCCCc2ccccc2)c(C)c1	16µM*	0%	13µM*	1.4µM*	8.5µM*	3.5µM*
CCN1CCN(c2ccc(NC(=O)c3ccc4c(c3)OCCO4)cc2C)CC1	?	/	/	2.8µM*	6.7µM*	1.6µM*
Cc1ccc(OCc2nc(-c3ccccn3)no2)cc1	3.7µM*	8%	8.9µM*	1.1µM*	4.8µM*	1.4µM*
COc1ccccc1/C=C/C(=O)Nc1cccc(C(C)=O)c1	1%	0%	13%	20%	11µM*	27%
O=C(c1cc(-c2cccc(O)c2)on1)N1CCCCCC1	13µM*	/	/	?	8.5µM*	-1%
Cc1c(-c2nc(-c3ccccc3)no2)nnn1-c1ccc(F)c(Cl)c1	/	/	/	/	-3%	/
COc1ccc(CNC(=O)Cc2ccc(NC(=O)C3=C(C)OCCS3)cc2)cc1	16µM*	/	/	24%	1.2µM*	?
COc1ccc(-c2nnc(SCC(=O)/C(C#N)=C(\C)N)o2)cc1	1µM*	-5%	4.5µM*	0.71µM*	0.95µM*	26%
COc1ccc(OC)c(C2C(C(=O)Nc3ccc(C)cc3)=C(C)Nc3nnnn32)c1 (stereo unspecified)	/	/	/	/	-5%	/
C=C(C)C(=O)N1CC2(CC(c3cccc(NC(=O)COc4ccc(Cl)cc4)c3)=NO2)C[C@@H]1C(N)=O (stereo partly specified)	-5%	/	/	1%	12µM*	-7%
O=C(COc1ccc2ccccc2c1)NC1CC1	17%	-5%	-14%	11%	17µM*	?
Cc1ccc(C)c(NC(=O)C2CCN(c3cc(C)nc4c(-c5ccc(Cl)cc5)c(C)nn34)CC2)c1	/	/	4%	/	-1%	/
Cc1ccc(NC(=O)c2ccccn2)c(Br)c1	4.1µM*	/	/	?	7.6µM*	2.8µM*
CCCc1ccc(S(=O)(=O)N2CCC(Oc3ccc(-n4cnnn4)cc3)CC2)cc1	/	/	-6%	/	2%	/
O=C(c1ccc(Cl)c(Cl)c1)c1cnc(Nc2ccccc2)s1	2%	-4%	-4%	1%	6%	6%
CC1CCc2c(C(=O)NCc3ccco3)csc2C1 (stereo unspecified)	12%	/	/	17%	-32%	20%
CCCCNC(=O)CCC(=O)Nc1ccc2nc(N3CCCCC3)cc(C)c2c1	9%	5%	7.1µM*	?	15µM*	?

High-throughput results as filed in PubChem BioAssay.
